Shown are actives, neighbours in structure and some others; about 9.4% of the full set was active somewhere.
Pf growth 96h = P. falciparum growth inhibition at 96 hour, primary screen for plastid delayed-death inhibitors; P. falciparum luciferase reporter growth, 96 h; Potency, µM (top dose mostly 28.7 µM), inactives show top-dose activity change, negative = inhibition, most hits filed as inhibitors; 320,000 tested, 6.9% active; AID 504834; note: % is set by controls: 0 for no effect and ±100 for the full control effect
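Compounds incubated with erythrocytes infected by luciferase-expressing P. falciparum (2% hematocrit, 0.05% parasitemia final) for 96 hours, 37 C in 5% CO2. Growth inhibition scored as decreased luciferase luminescence.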
AMA1 RON2 block = AMA1-RON2 (P. falciparum) interaction inhibition; AlphaScreen AMA1-biotinylated RON2 peptide binding; Potency, µM (series often up to 58.2 µM), for inactives: top-dose activity change, negative = inhibition, usual class: inhibitors; 360,000 tested, 0.2% active; AID 720542;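 note: 0% = vehicle wells and -100% = peptide control; nearly all actives have a fitted effect of over 45% in size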
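AMA1 (3D7) with his tag at 25 nM final met compounds first, then biotinylated RON2 peptide at 25 nM; detection used donor plus acceptor beads, 10 µg/mL apiece, read by AlphaScreen after 30 min at room temperature.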
Pf growth 48h = inhibits P. falciparum growth in the first generation, 48 h; P. falciparum luciferase growth in erythrocytes, 48 h; Potency, µM (doses to about 28.7 µM), inactives show top-dose activity change, negative = inhibition, most hits filed as inhibitors; 310,000 tested, 5.9% active; note: % is set by controls: 0 for no effect and ±100 for the full control effect
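Luciferase-expressing parasites in RBCs, 2% Hct / 0.1% parasitemia final; RPMI 1640 + 0.5% Albumax; 37 C, 5% CO2, one generation; luminescence read-out, lower signal = inhibition.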
SARS PLP yeast = blocks SARS-CoV papain-like protease in a yeast assay; S. cerevisiae expressing SARS-CoV PLpro, growth rescue; Potency, µM (top dose mostly 32.9 µM), for the others: at the top dose activity, positive = growth rescue, most hits filed as activators; 330,000 tested, 0.19% active; AID 485353; calls by dose curve; note: 0% is about no effect; nearly all actives have a fitted effect of over 55% in size
Active calls of the source: *; i = inactive; ? = inconclusive; · = no result given; [ ] = remark or other dose. Unless noted, calls come from the whole dose curve; as a rule, active = well fitted curve in the direction sought with a large enough effect; inconclusive = small, poorly fitted or top-dose-only effect, or another doubt; inactive = no such curve, though single readings can be large; an effect the other way counts as inactive or inconclusive. Potency is the fitted concentration of half-maximal effect.

SMILES | Pf growth 96h | AMA1 RON2 block | Pf growth 48h | SARS PLP yeast
Cc1cc(C(C)(C)CC(C)(C)C)ccc1OCCOCC[N+](C)(C)Cc1ccccc1 | 0.47µM* | -16% | 1.7µM* | ·
Cn1c(-c2ccccc2)c(C=O)c2ccccc21 | ? | -1% | 0% | -3%
Cc1ccc(SCC(=O)Nc2cccc(S(=O)(=O)N3CCOCC3)c2)cc1C | ? | -27% | 17µM* | -6%
N#Cc1ccccc1NC(=O)CN1CCOCC1 | 12µM* | 6% | 5% | 5%
CC(C)N1CCC(N2CCN(Cc3ccc(-c4ccccc4Cl)o3)CC2CCO)CC1 (centres undefined) | 0% | 0% | -11% | 0%
CC(C)CCNCC(O)CON=C1c2ccccc2-c2ccccc21 (centres undefined) | ? | 2% | ? | -6%
CC(Oc1ccccc1)C(=O)Nc1cc(Cl)ccc1-n1cncn1 (centres undefined) | 2.3µM* | -13% | 3.7µM* | 1%
CN1CCc2c(sc3nc(SCC(=O)N4CCOCC4)n(-c4ccc(Cl)cc4)c(=O)c23)C1 | -19% | -11% | ? | 17%
O=C(O)COc1ccc(C(=O)c2cccs2)c(Cl)c1Cl | 3.8µM* | · | 7% | ·
Cc1ccc2cc(CN(CC(C)C)S(=O)(=O)c3cccc4nonc34)c(=O)[nH]c2c1 | 10µM* | -2% | ? | -2%
Cc1ccc(-n2nc(C(=O)NCc3ccco3)c3c4ccccc4n(C)c3c2=O)cc1 | -23% | 16% | 14% | -4%
CCOc1ccc(S(=O)(=O)/N=C(/Nc2ccc(C(C)=O)cc2)c2ccccc2)cc1 | · | -10% | · | -9%
NC(=O)C1CCN(c2nc(-c3ccccc3)nc3ccccc23)CC1 | ? | -24% | ? | -8%
C=CCOC(=O)C(C#N)c1nc2ccccc2nc1N1CCC(C(=O)OCC)CC1 (centres undefined) | 56% | 5% | 1.2µM* | -4%
CCOC(=O)[C@H](CCc1ccccc1)N[C@H]1CCc2ccccc2N(CC(=O)O)C1=O | · | -13% | · | ·
CCc1cc2c(COC(=O)c3cccc(NS(C)(=O)=O)c3)cc(=O)oc2cc1O | 5.2µM* | -2% | ? | -13%
CNC(=S)N(CCc1c(C)[nH]c2ccc(OC)cc12)Cc1cccnc1 | 0% | -2% | -1% | -2%
Cc1csc(Nc2ccccc2)[n+]1-c1ccccc1 | ? | ? | -17% | 3%
CCc1ccc(-c2cc(-c3n[nH]c(=S)n3CC)c3ccccc3n2)cc1 | 2.9µM* | · | ? | 0%
COC(=O)CSC1=C(C#N)C(c2ccccc2)CC(=O)N1 (centres undefined) | 9.3µM* | 5% | 16% | 8%
C[C@@H]1CN([C@@H](C)CO)C(=O)CCCn2nncc2CO[C@@H]1CN(C)C(=O)Oc1ccc2ccccc2c1 | · | 0% | · | ·
COC(=O)c1ccc(CSC2=NC[C@@H]3[C@@H]4C(=O)N(C)C(=O)[C@@H]4[C@](C)(C(=O)OC)N23)cc1 | · | 6% | · | 11%
Cc1cc(C)n(-c2ccc(C(=O)O)cc2)n1 | 1.9µM* | -10% | 22% | 16%
COc1ccccc1-c1nnc(SC/C(O)=C(\C#N)c2nc3ccccc3[nH]2)n1C1CCCCC1 | ? | 41% | ? | 8%
Cc1ccc(-n2nnnc2-c2ccccc2)cc1 | 65% | -13% | -10% | -2%
SMILES | Pf growth 96h | AMA1 RON2 block | Pf growth 48h | SARS PLP yeast
C(=N\Nc1nc2ccccc2[nH]1)/c1ccc2c(c1)OCCO2 | ? | 35% | ? | -2%
C=CCn1c(SCC(=O)NC(=O)NCCC)nnc1C1CCCCC1 | ? | 1% | ? | 10%
O=C(O)CN(CCc1ccccc1)S(=O)(=O)c1ccccc1 | 26% | -2% | -7%[0.00184 µM] | 1%
CN1C2CCC1/C(=C/c1cccn1C)C(=O)/C2=C\c1cccn1C | -2% | ? | -17% | 5%
CC(C)(C)c1ccc(C(=O)Nc2ccc(CC(=O)O)cc2)o1 | 2.3µM* | 12% | · | 10%
CC(=O)c1cccc(NC(=O)COc2cc3oc(=O)c(CC(C)O)c(C)c3cc2Cl)c1 (centres undefined) | 10µM* | -2% | ? | 23%
Cc1nn(-c2ccccc2)c(C)c1C(=O)OCC(=O)N(C)c1c(N)n(Cc2ccccc2)c(=O)[nH]c1=O | 12µM* | 11% | ? | -2%
COC(=O)CN(C)C(=O)c1ccccc1OC1CCN(S(C)(=O)=O)CC1 | 13µM* | 5% | -36% | 2%
O=C(N/N=C/c1ccc(Sc2nc3ccccc3s2)c([N+](=O)[O-])c1)c1ccccn1 | 10µM* | 41% | ? | 1%
COc1ccc(CC(=O)NCC(=O)N/N=C/c2ccco2)cc1 | -7% | 34% | 11% | -20%
CC(C)CN(C(=O)COC(=O)c1nc(Cl)ccc1Cl)C1CCS(=O)(=O)C1 (centres undefined) | -11% | -6% | 21% | 6%
CC(C1CC1)N(Cc1ccccc1)C(=S)Nc1ccccc1Cl (centres undefined) | 12µM* | 24% | ? | 9%
CCOC(=O)c1c(C)[nH]c(C)c1S(=O)(=O)N(C)CC(=O)NCc1cccc(Br)c1 | 12µM* | -4% | ? | 2%
CCOC(=O)C1=C(C)N(C)C(C)=C(C(=O)OCC)C1c1ccc(Cl)cc1 | ? | -18% | ? | -57%
C/C=C/c1ccc(OCCCNC2CCCC2)c(OC)c1 | · | -16% | ? | -4%
C/C(CCN1CCCCc2nc(C)c(C)cc21)=N\OC[C@@H](O)[C@H]1O[C@@H]2OC(C)(C)O[C@@H]2[C@H]1O | -24% | · | 6% | -1%
O=C(/C=C/c1ccccc1)Nn1cnnc1 | 15µM* | -10% | 31% | 5%
CN(C(=O)COC(=O)CCC(=O)c1ccc(Cl)cc1)c1c(N)n(Cc2ccccc2)c(=O)[nH]c1=O | 2.1µM* | ? | 20% | 1%
O=C(N[C@@H](Cc1ccccc1)C(=O)OCc1ccccc1)c1nc[nH]c1C(=O)NC(c1ccccc1)c1ccccc1 | 9.3µM* | 100% | 1.3µM* | -1%
FC(F)(F)c1cc(CCN2CCNC[C@@H]2c2ccccc2)cc(C(F)(F)F)c1 | · | 11% | · | -11%
CCOC(=O)C(C#N)C(c1cccnc1)c1c(C)[nH][nH]c1=O (centres undefined) | · | 16% | ? | 12%
Cc1noc(C)c1C(=O)Nc1nc(C23CC4CC(CC(C4)C2)C3)cs1 | 1% | -11% | 12µM* | 4%
Clc1ccc(-c2c[n+](Cc3ccc(Cl)cc3Cl)c3n2CCCCC3)cc1 | 0.17µM* | -3% | 1.7µM* | 1%
CCOC(=O)c1ccc(NC(=O)NC2CC3CCC(C2)N3)cc1 (centres undefined) | i | -1% | -14% | -1%
Cc1ccc2c(CN3CCCCC3)cc(=O)oc2c1 | 19% | -2% | 35% | 0%
CC(C)(C)NC(=O)C(c1ccc(F)cc1)N(CCc1ccccc1)C(=O)c1ccn[nH]1 (centres undefined) | 72% | 32% | -34% | 1%
COc1ccc(Cl)cc1NC(=O)Nn1cnnc1 | ? | 11% | · | 3%
O=C(COC(=O)c1c[nH]c2ccccc12)NCc1ccccc1 | · | 11% | · | ·
COC(=O)c1ccc(NC(=O)CC2C(=O)N(C)C(=S)N2Cc2ccc(S(N)(=O)=O)cc2)cc1 (centres undefined) | ? | ? | ? | 1%
CCC(OC(=O)c1nsc(Cl)c1Cl)C(=O)NCC1CCCO1 (centres undefined) | -20% | -5% | 8% | 1%
